Measured values reported in PubChem BioAssay (NCI).
About 83,000 compounds went through this panel and 20% of them were active in at least one assay; those are over-represented in the sample as a whole.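 Plates (96-well) were seeded with cells, treated with compound at one concentration, and incubated for 48 hours before percent growth was determined.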 A number with no mark means an inactive call. Activity calls are given as the source filed them. Rule for the calls: active = growth percent below 10; inactive = the rest.

Tests used:
Assay in all cases: NCI-60 one-dose screen, 48 h (100 = growth as untreated, 0 = no growth, -100 = all killed)
Details in all cases: 10 µM unless noted
NCI-H23 lung = system: NCI-H23 lung
NCI-H226 lung = system: NCI-H226 lung
NCI-H322M lung = system: NCI-H322M lung
HOP-62 NSCLC = system: HOP-62 NSCLC
NCI-H460 lung = system: NCI-H460 lung
HOP-92 NSCLC = system: HOP-92 NSCLC
NCI-H522 lung = system: NCI-H522 lung
A549/ATCC NSCLC = system: A549/ATCC NSCLC
786-0 renal = system: 786-0 renal
COLO 205 colon = system: COLO 205 colon

Q: What does the source list for `COc1ccc(NC(=O)[C@H](CO)NC(=O)OC(C)(C)C)cc1C(=O)Nc1cccc(C2CC(=O)c3c(cc(OC)c(OC)c3OC)O2)c1` (stereo not given in full)?
A: growth (NCI-H23 lung): 50.7%; growth (NCI-H226 lung): 48.1%; growth (NCI-H322M lung): 81.1%; growth (HOP-62 NSCLC): 83%; growth (NCI-H460 lung): 55.3%; growth (HOP-92 NSCLC): 81.9%; growth (NCI-H522 lung): 31.4%; growth (A549/ATCC NSCLC): 68.8%; growth (786-0 renal): 68.3%; growth (COLO 205 colon): 77.2%

Q: Which growth (NCI-H23 lung) does the source give for `CC(=O)Nc1ccc(-c2cn(-c3cccc(C(=O)Nc4ccc(N5CCN(C)CC5)cc4)c3)nn2)cn1` here?
A: 67.4%

Q: And the growth (NCI-H226 lung)?
A: 69.1%

Q: What about the growth (NCI-H322M lung) of the same compound?
A: 96.2%

Q: And the growth (HOP-62 NSCLC)?
A: 60%

Q: And the growth (NCI-H460 lung)?
A: 90.4%

Q: And the growth (HOP-92 NSCLC)?
A: 44.8%

Q: What about the growth (NCI-H522 lung) of the same compound?
A: 91.8%

Q: And the growth (A549/ATCC NSCLC)?
A: 76.1%

Q: What about the growth (786-0 renal) of the same compound?
A: 12.5%

Q: And the growth (COLO 205 colon)?
A: 72%

Q: How did the growth (NCI-H23 lung) turn out when `COc1cc(-c2ccc(/C=N/NC(=O)c3[nH]c4ccc(Br)cc4c3-c3ccccc3)o2)cc(OC)c1OC` was run?
A: 53.9%

Q: What about the growth (NCI-H226 lung) of the same compound?
A: 49.6%

Q: What about the growth (NCI-H322M lung) of the same compound?
A: 81.2%

Q: And the growth (HOP-62 NSCLC)?
A: 62.6%

Q: And the growth (NCI-H460 lung)?
A: 62.8%

Q: What about the growth (HOP-92 NSCLC) of the same compound?
A: 61.7%

Q: What about the growth (NCI-H522 lung) of the same compound?
A: 82.8%

Q: What about the growth (A549/ATCC NSCLC) of the same compound?
A: 71.6%

Q: And the growth (786-0 renal)?
A: 67.2%

Q: And the growth (COLO 205 colon)?
A: 94.7%

Q: Which growth (NCI-H23 lung) does the source give for `Nc1nc(C(F)(F)F)cs1` here?
A: 104%

Q: And the growth (NCI-H226 lung)?
A: 98.9%

Q: What about the growth (NCI-H322M lung) of the same compound?
A: 104%

Q: And the growth (HOP-62 NSCLC)?
A: 101%

Q: And the growth (NCI-H460 lung)?
A: 107%

Q: What about the growth (HOP-92 NSCLC) of the same compound?
A: 107%

Q: And the growth (NCI-H522 lung)?
A: 98.3%

Q: What about the growth (A549/ATCC NSCLC) of the same compound?
A: 103%

Q: And the growth (786-0 renal)?
A: 98.4%

Q: What about the growth (COLO 205 colon) of the same compound?
A: 114%

Q: `CC(C)c1sc(NC(=O)c2cc(NC(=O)c3cc(NC(=O)c4nccn4C)cn3C)cn2C)nc1C(=O)NCCCN(C)C` was tested. Which growth (NCI-H23 lung) did it give?
A: 75.3%

Q: What about the growth (NCI-H226 lung) of the same compound?
A: 71.2%

Q: What about the growth (NCI-H322M lung) of the same compound?
A: 95.6%

Q: What about the growth (HOP-62 NSCLC) of the same compound?
A: 80.1%

Q: What about the growth (NCI-H460 lung) of the same compound?
A: 118%

Q: And the growth (HOP-92 NSCLC)?
A: -0.363% (active)

Q: And the growth (NCI-H522 lung)?
A: 38.3%

Q: And the growth (A549/ATCC NSCLC)?
A: 106%

Q: What about the growth (786-0 renal) of the same compound?
A: 104%

Q: And the growth (COLO 205 colon)?
A: 69.1%

Q: `COc1cc(/C=C/C(=O)c2ccc(C)cc2)ccc1Oc1nc(Nc2ccc(F)cc2)nc(N(C)C)n1` was tested. Which growth (NCI-H23 lung) did it give?
A: 39%

Q: And the growth (NCI-H226 lung)?
A: 61.9%

Q: What about the growth (NCI-H322M lung) of the same compound?
A: 74.1%

Q: And the growth (HOP-62 NSCLC)?
A: 86.4%

Q: What about the growth (NCI-H460 lung) of the same compound?
A: 34.4%

Q: And the growth (HOP-92 NSCLC)?
A: 52.7%

Q: What about the growth (NCI-H522 lung) of the same compound?
A: 44.8%

Q: And the growth (A549/ATCC NSCLC)?
A: 60%

Q: And the growth (786-0 renal)?
A: 37.5%

Q: What about the growth (COLO 205 colon) of the same compound?
A: 86.8%

Q: What does the source list for `COc1ccc(C(=O)/C=C/c2cccc3ccccc23)cc1S(N)(=O)=O`?
A: growth (NCI-H23 lung): -20.5% (active); growth (NCI-H226 lung): 32.7%; growth (NCI-H322M lung): 14.8%; growth (HOP-62 NSCLC): 18.2%; growth (NCI-H460 lung): 2.2% (active); growth (HOP-92 NSCLC): 73%; growth (NCI-H522 lung): -67% (active); growth (A549/ATCC NSCLC): 7.01% (active); growth (786-0 renal): -29.8% (active); growth (COLO 205 colon): -78.6% (active)

Q: Which results are given for `Cn1cc(NC(=O)c2cc(NC(=O)c3ccc(C#Cc4ccccc4)cc3)cn2C)cc1C(=O)NCCCN1CCOCC1`?
A: growth (NCI-H23 lung): 58.9%; growth (NCI-H226 lung): 69.7%; growth (NCI-H322M lung): 81%; growth (HOP-62 NSCLC): 85.4%; growth (NCI-H460 lung): -15.3% (active); growth (HOP-92 NSCLC): -11.5% (active); growth (NCI-H522 lung): -52.2% (active); growth (A549/ATCC NSCLC): 33.3%; growth (786-0 renal): -4.75% (active); growth (COLO 205 colon): -78.7% (active)

Q: Which results are given for `CCOC(=O)C1=C(N)N(c2ccccc2)C2=C(C(=O)CC(C)(C)C2)C1c1cccc(Cl)c1Cl` (stereo not given)?
A: growth (NCI-H23 lung): 69.7%; growth (NCI-H226 lung): 40.3%; growth (NCI-H322M lung): 77.8%; growth (HOP-62 NSCLC): 40.8%; growth (NCI-H460 lung): 61%; growth (HOP-92 NSCLC): -0.828% (active); growth (NCI-H522 lung): 74.9%; growth (A549/ATCC NSCLC): 60.6%; growth (786-0 renal): 67.7%; growth (COLO 205 colon): 80.6%

Q: `COc1cc2oc(-c3cccc(NC(=O)[C@H](Cc4ccccc4)NC(=O)OC(C)(C)C)c3)cc(=O)c2c(OC)c1OC` was tested. Which growth (NCI-H23 lung) did it give?
A: 39.1%

Q: What about the growth (NCI-H226 lung) of the same compound?
A: 28%

Q: And the growth (NCI-H322M lung)?
A: 46.1%

Q: And the growth (HOP-62 NSCLC)?
A: 49%

Q: What about the growth (NCI-H460 lung) of the same compound?
A: 11.5%

Q: What about the growth (HOP-92 NSCLC) of the same compound?
A: 61.7%

Q: What about the growth (NCI-H522 lung) of the same compound?
A: 30.3%

Q: And the growth (A549/ATCC NSCLC)?
A: 24.7%

Q: And the growth (786-0 renal)?
A: 43.8%

Q: What about the growth (COLO 205 colon) of the same compound?
A: 33.8%

Q: Which results are given for `CCN1C(=O)/C(=N\N=C(/C)c2ccc3c(c2)Nc2ccccc2S3)c2cc(Cl)ccc21`?
A: growth (NCI-H23 lung): 50.4%; growth (NCI-H226 lung): 66.7%; growth (NCI-H322M lung): 91.3%; growth (HOP-62 NSCLC): 92.9%; growth (NCI-H460 lung): 63.4%; growth (HOP-92 NSCLC): 29.8%; growth (NCI-H522 lung): 54%; growth (A549/ATCC NSCLC): 49.8%; growth (786-0 renal): 75%; growth (COLO 205 colon): 89.8%

Q: Which results are given for `COc1ccc(C(=O)/C=C/c2ccc(Oc3nc(Nc4ccc(F)cc4)nc(N(C)C)n3)c(OC)c2)cc1`?
A: growth (NCI-H23 lung): 42%; growth (NCI-H226 lung): 69.7%; growth (NCI-H322M lung): 80.4%; growth (HOP-62 NSCLC): 100%; growth (NCI-H460 lung): 26.2%; growth (HOP-92 NSCLC): 57.4%; growth (NCI-H522 lung): 49.7%; growth (A549/ATCC NSCLC): 64.7%; growth (786-0 renal): 57.3%; growth (COLO 205 colon): 93.1%

Q: Which growth (NCI-H23 lung) does the source give for `CCCSc1nc(NCCc2c[nH]c3ccccc23)c(C#N)c(-c2ccc(F)cc2)n1` here?
A: 80.6%

Q: And the growth (NCI-H226 lung)?
A: 32.5%

Q: What about the growth (NCI-H322M lung) of the same compound?
A: 82.9%

Q: What about the growth (HOP-62 NSCLC) of the same compound?
A: 40.4%

Q: And the growth (NCI-H460 lung)?
A: 14.1%

Q: What about the growth (HOP-92 NSCLC) of the same compound?
A: 52.1%

Q: What about the growth (NCI-H522 lung) of the same compound?
A: 61.3%

Q: And the growth (A549/ATCC NSCLC)?
A: 58.6%

Q: And the growth (786-0 renal)?
A: 62.4%

Q: What about the growth (COLO 205 colon) of the same compound?
A: 44%

Q: Which growth (NCI-H23 lung) does the source give for `Cc1cc(C)cc(C(=O)Nc2cccc(-c3cn(-c4ccc(S(N)(=O)=O)cc4)nn3)c2)c1` here?
A: 0.645% (active)

Q: What about the growth (NCI-H226 lung) of the same compound?
A: 15.9%

Q: And the growth (NCI-H322M lung)?
A: 68.5%

Q: What about the growth (HOP-62 NSCLC) of the same compound?
A: -18.3% (active)

Q: And the growth (NCI-H460 lung)?
A: 41.4%

Q: What about the growth (HOP-92 NSCLC) of the same compound?
A: -56.2% (active)

Q: What about the growth (NCI-H522 lung) of the same compound?
A: 61.7%

Q: And the growth (A549/ATCC NSCLC)?
A: 62.2%

Q: What about the growth (786-0 renal) of the same compound?
A: -66.3% (active)

Q: And the growth (COLO 205 colon)?
A: 141%

Q: Which results are given for `O=C(NNc1nc2cc(F)ccc2n2c(CN3CC4CNCC4C3)ccc12)c1ccncn1` (stereo not given)?
A: growth (NCI-H23 lung): 30.7%; growth (NCI-H226 lung): 7.23% (active); growth (NCI-H322M lung): 30.8%; growth (HOP-62 NSCLC): 38.3%; growth (NCI-H460 lung): 5.26% (active); growth (HOP-92 NSCLC): 34.5%; growth (NCI-H522 lung): 32.1%; growth (A549/ATCC NSCLC): 17.8%; growth (786-0 renal): -2.41% (active); growth (COLO 205 colon): 10%

Q: With `CC1=C(C(=O)c2ccccc2)C(c2ccc(-n3cncn3)cc2)n2c(nc3ccccc32)N1` (stereo not given) as the compound, how does the growth (NCI-H23 lung) read?
A: 87.9%

Q: What about the growth (NCI-H226 lung) of the same compound?
A: 87.4%

Q: And the growth (NCI-H322M lung)?
A: 79.5%

Q: What about the growth (HOP-62 NSCLC) of the same compound?
A: 71.5%

Q: And the growth (NCI-H460 lung)?
A: 80.5%

Q: What about the growth (HOP-92 NSCLC) of the same compound?
A: 76.1%

Q: And the growth (NCI-H522 lung)?
A: 83.2%

Q: What about the growth (A549/ATCC NSCLC) of the same compound?
A: 77.1%

Q: What about the growth (786-0 renal) of the same compound?
A: 96.8%

Q: And the growth (COLO 205 colon)?
A: 95.4%
